The subject of assay [1] is Aerobactin synthetase IucA (Klebsiella pneumoniae hvKP1). The assay can be described thus: IucA enzyme inhibition, primary screen, biochemical, Spectrum library (AID 1346200).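 Note: 100% = wells without compound and 0% = wells lacking enzyme.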 The conditions noted are these: malachite green pyrophosphate, A620, at 8 µM, stronger effect = lower value.
Assay [2] has as its system Aerobactin synthetase IucA (Klebsiella pneumoniae, hypervirulent). In words: biochemical IucA inhibition screen of LOPAC library by absorbance (AID 1346212).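 Note: 100% = no compound wells and 0% = no enzyme wells.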 The conditions noted are these: IucA enzyme assay, absorbance (OD) readout; stronger effect = lower value;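 tested at 8 µM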.

The structures appear in SMILES notation. Where “and” joins values, the source holds several entries; their conditions need not be identical. Equal values may be shown once. A number with no mark means an inactive call. The rule behind the calls is not given here.

Usually remaining activity stands for the signal under treatment as a percentage of the control signal. As to `NC12CC3CC(CC(C3)C1)C2`, the activity remaining in assay [1] was 107%. The remaining activity in assay [2] was 119%.
For the molecule `O=C1c2c(O)ccc(O)c2C(=O)c2c(NCCNCCO)ccc(NCCNCCO)c21`, the activity remaining in assay [1] is 107%. Moreover, the remaining activity in assay [2] was 110%.
In the case of `CC(N=C(NC#N)Nc1ccncc1)C(C)(C)C` (centres undefined), in assay [1], the activity remaining is 105%. In addition, the remaining activity in assay [2] is 92.7%.
The like results for `COc1ccc(C2CNC(=O)C2)cc1OC1CCCC1` (centres undefined) were, in that order, 120% and 91.4%.
The matching figures for `CN1C(C(=O)Nc2ccccn2)=C(O)c2ccccc2S1(=O)=O`: 115% and 109%.
The like results for `CCCN(CCC)C(=O)C(CCC(=O)O)NC(=O)c1ccccc1` (centres undefined) were, in that order, 115% and 99.4%.
Consider `CC(C)(C)NCC(O)c1cc(O)cc(O)c1` (centres undefined), for which, in assay [1], the activity remaining was 109%. In addition, the remaining activity in assay [2] is 109%.
In the case of `C[C@H](CS)C(=O)N1CCC[C@H]1C(=O)O`, the activity remaining in assay [1] was 99.1%. Besides, the remaining activity in assay [2] is 99.3%.
Take `OCCN1CCN(CCCN2c3ccccc3Sc3ccc(C(F)(F)F)cc32)CC1`: the activity remaining in assay [1] was 125%. The remaining activity in assay [2] was 93.9%.
The like results for `O=C(O)c1cccnc1C(=O)O` were, in that order, 89.1% and 116%.
Regarding `CN(C)CCCC1(c2ccc(F)cc2)OCc2cc(C#N)ccc21` (centres undefined), the activity remaining in assay [1] is 102%. In addition, in assay [2], the remaining activity was 124%.
Turning to `CN(C)CCC=C1c2ccccc2CCc2ccccc21`, the activity remaining in assay [1] was 110%. For the same molecule, the remaining activity in assay [2] is 106%.
With `COCCOC(=O)C1=C(C)NC(C)=C(C(=O)OC(C)C)C1c1cccc([N+](=O)[O-])c1` (centres undefined), the activity remaining in assay [1] was 118%. Further, the remaining activity in assay [2] was 111%.
The like results for `N[C@@H]1CONC1=O` were, in that order, 102% and 112%.
The matching figures for `CSc1ccc2c(c1)N(CCC1CCCCN1C)c1ccccc1S2` (centres undefined): 116% and 91.4%.
Consider `OC(CCN1CCCCC1)(c1ccccc1)C1CC2C=CC1C2` (centres undefined), for which the activity remaining in assay [1] is 87.7%. Also, the remaining activity in assay [2] was 116%.
Take `Cc1ccccc1N1C(=O)c2cc(S(N)(=O)=O)c(Cl)cc2NC1C` (centres undefined): the activity remaining in assay [1] is 95.7%. Also, the remaining activity in assay [2] is 122% and 125%.
`CCC1(c2ccccc2)C(=O)NCNC1=O`: the activity remaining in assay [1] is 125%. Further, the remaining activity in assay [2] is 75.1%.
The like results for `N=c1nc(N2CCCCC2)cc(N)n1O` were, in that order, 110% and 118%.
Regarding `c1ccc2c(CC3=NCCN3)cccc2c1`, in assay [1], the activity remaining was 106%. Also, the remaining activity in assay [2] is 115%.
With `CN(C)CCC(c1ccccc1)c1ccccn1` (centres undefined), the activity remaining in assay [1] was 109%. In addition, the remaining activity in assay [2] is 89.8%.
In the case of `NCCS(=O)(=O)O`, the activity remaining in assay [1] is 123%. In addition, the remaining activity in assay [2] is 97.8%.
The like results for `NCCSSCCN` were, in that order, 116% and 117%.
The matching figures for `Clc1ccc2c(c1)C(N1CCNCC1)=Nc1ccccc1O2`: 109% and 126%.
The like results for `CN(C)CCC=C1c2ccccc2C=Cc2ccccc21` were, in that order, 111% and 109%.
Take `O=c1n(CCCN2CCN(c3cccc(Cl)c3)CC2)nc2ccccn12`: the activity remaining in assay [1] is 112%. Also, the remaining activity in assay [2] is 118%.
Consider `CN(C)[C@@H]1C(=O)C(C(N)=O)=C(O)[C@@]2(O)C(=O)C3=C(O)c4c(O)ccc(Cl)c4[C@@H](O)[C@H]3C[C@@H]12`, for which the activity remaining in assay [1] is 97%. Besides, the remaining activity in assay [2] is 92.3%.
The like results for `CCCCNc1cc(C(=O)O)cc(S(N)(=O)=O)c1Oc1ccccc1` were, in that order, 115% and 109%.
The matching figures for `COC(=O)C1=C(C)NC(C)=C(C(=O)OCCN(C)Cc2ccccc2)C1c1cccc([N+](=O)[O-])c1` (centres undefined): 107% and 109%.
With `NC(=O)c1cnccn1`, the activity remaining in assay [1] was 102%. The remaining activity in assay [2] is 80.6%.
The like results for `CN1C(=O)CC[C@H]1c1cccnc1` were, in that order, 101% and 122%.
In the case of `O=[N+]([O-])c1cccc2cn[nH]c12`, the activity remaining in assay [1] is 102%. For the same molecule, the remaining activity in assay [2] is 114%.
The like results for `CN1C2CCC1CC(OC(c1ccccc1)c1ccccc1)C2` (centres undefined) were, in that order, 101% and 113%.
The matching figures for `O=C1OC(=O)C2C3CCC(O3)C12` (centres undefined): 117% and 106%.
On to `O=C1NCC2(CCN(CCc3ccccc3)CC2)O1`, for which the activity remaining in assay [1] was 111%. Moreover, the remaining activity in assay [2] was 97.8%.
The matching figures for `O=C(O)CCCCCCCC(=O)O`: 120% and 93.4%.
As to `CC(C)(C)NCC(O)c1ccc(O)c(CO)c1` (centres undefined), the activity remaining in assay [1] is 110%. Also, the remaining activity in assay [2] is 121% and 104%.
Turning to `C[C@](N)(Cc1ccc(O)cc1)C(=O)O`, the activity remaining in assay [1] was 120%. Further, the remaining activity in assay [2] was 110%.
As to `CCCNC(C)C(=O)Nc1ccccc1C` (centres undefined), in assay [1], the activity remaining is 82%. In addition, the remaining activity in assay [2] is 96.4%.
As for `NC(=NCc1ccccc1)NC(=O)c1nc(Cl)c(N)nc1N`, the activity remaining in assay [1] is 78.3%. The remaining activity in assay [2] was 94.8%.
As for `NC(N)=NCCCCN=C(N)N`, the activity remaining in assay [1] was 119%. In addition, in assay [2], the remaining activity was 90.7%.
The like results for `CCCCC1C(=O)N(c2ccccc2)N(c2ccccc2)C1=O` were, in that order, 117% and 102%.

For the origin of these results see PubChem BioAssay.
